Experimental findings from PubChem BioAssay (Tox21) are described below.

Results filed as inconclusive are left out. A call without a number means that no potency is given here. Unmarked numbers belong to inactive results. Active and inactive are the calls of the source. Unless noted, calls come from the whole dose curve.

Sequence of Thyrotropin receptor (Homo sapiens) (P16473 whole entry, looked up): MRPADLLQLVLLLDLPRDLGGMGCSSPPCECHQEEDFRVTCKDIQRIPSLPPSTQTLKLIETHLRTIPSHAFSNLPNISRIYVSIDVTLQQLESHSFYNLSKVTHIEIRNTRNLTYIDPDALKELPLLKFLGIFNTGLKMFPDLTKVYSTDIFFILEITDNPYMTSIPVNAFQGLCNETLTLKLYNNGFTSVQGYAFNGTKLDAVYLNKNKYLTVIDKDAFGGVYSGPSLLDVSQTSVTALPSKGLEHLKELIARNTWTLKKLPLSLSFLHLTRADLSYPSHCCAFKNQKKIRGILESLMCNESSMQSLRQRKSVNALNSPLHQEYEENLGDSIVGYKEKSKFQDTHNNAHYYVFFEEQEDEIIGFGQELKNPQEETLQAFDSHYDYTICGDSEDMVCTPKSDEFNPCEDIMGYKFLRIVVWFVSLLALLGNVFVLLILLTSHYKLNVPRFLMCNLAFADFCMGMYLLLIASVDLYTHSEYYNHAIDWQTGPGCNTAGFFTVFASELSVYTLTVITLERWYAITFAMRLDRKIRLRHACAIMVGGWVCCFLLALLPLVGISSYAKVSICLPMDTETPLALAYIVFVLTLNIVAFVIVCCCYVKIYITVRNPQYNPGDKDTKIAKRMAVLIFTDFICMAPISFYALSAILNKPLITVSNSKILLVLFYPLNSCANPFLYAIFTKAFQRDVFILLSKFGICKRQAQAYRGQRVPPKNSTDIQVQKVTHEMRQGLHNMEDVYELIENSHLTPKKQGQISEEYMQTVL

System in one test: not listed separately
The test is described as follows: qHTS assay to identify small molecule antagonists of the estrogen related receptor signaling pathway with the pleiotropic PPARgamma coactivator (PGC) from Tox21 10K library (AID 1224841; call rule not given here; note: actives are mostly falling curves and most rising ones were filed inactive; nearly all actives have a fitted effect of over 50% in size; note: potency is the fitted concentration of half-maximal effect). The following applies: PGC/ERR reporter cell line, ONE-Glo luciferase, 18 h; series mostly up to 92.4 µM. The gist of the method:
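PGC/ERR cell line, 2,000 cells/well; 6 h pre-incubation 37 C/5% CO2; compounds (DMSO) pinned in; 18 h, 37 C; One-Glo, 30 min RT; luminescence.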
Consider `O=S(=O)(O)c1cccc2c(S(=O)(=O)O)cccc12`, for which the Potency result was “inactive”.
Still for that read-out and setting: the value for `CCCO[Si](OCCC)(OCCC)OCCC` was “inactive”; that for `C=COCC1CCC(COC=C)CC1` (centres undefined) was “inactive”; that for `CCOC(=O)COC(=O)c1ccccc1C(=O)OCC` was “inactive”.
On the same count and under the same terms, the value for `CCC(C(=O)NC(=O)NC(C)=O)c1ccccc1` (centres undefined) was “inactive”.
Same read-out and setting: in the case of `O=C(CO)[C@@H](O)[C@H](O)[C@@H](O)CO` it was “inactive”; in that of `CCCCOCCOC(=O)CCCCCCCCC(=O)OCCOCCCC`, “inactive”; in that of `CO[Si](C)(OC)c1ccccc1`, “inactive”.
Consider `CCOC(=O)CCC(=O)OCC`, for which the Potency entry is “inactive”.
Same read-out and setting: in the case of `Cc1cccc(C)c1NC(=O)CC12CCCN1CCC2` it was “inactive”.
Consider `CC1(C)OC[C@@H](COC(=O)CCc2ccc(OC[C@@H](O)CNCCNC(=O)N3CCOCC3)cc2)O1`, for which the Potency entry was “inactive”.
Same read-out and setting: in the case of `CCCCCCC1CCC(=O)O1` (centres undefined) it was “inactive”; in that of `Clc1cc(Cl)cc(Cl)c1`, “inactive”.
Same read-out and setting: in the case of `CC1=NN(c2cccc(S(=O)(=O)O)c2)C(=O)C1` it was “inactive”; in that of `Cc1cc(C)c(N=Nc2c(O)c(S(=O)(=O)O)cc3cc(S(=O)(=O)O)ccc23)cc1C`, 959 nM (active).

System in another test: not listed separately
Nature of the test: qHTS assay to identify small molecule agonists of the estrogen related receptor signaling pathway with the pleiotropic PPARgamma coactivator (PGC) from Tox21 10K library (AID 1224842; active = well fitted activation curve with a large enough effect in the repeat runs; note: nearly all actives have a fitted effect of over 15% in size). The following applies: PGC/ERR reporter cell line, luciferase ONE-Glo, 18 h; series mostly up to 92.4 µM. The gist of the method:
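Luminescence from One-Glo (30 min, room temperature) measured after PGC/ERR cells had 18 h at 37 C with pinned compound (23 nL in DMSO). Cells had been seeded at 2,000 per well and pre-incubated 6 h.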
Regarding `O=S(=O)(O)c1cccc2c(S(=O)(=O)O)cccc12`, the Potency result is “inactive”.
In the case of `CCCO[Si](OCCC)(OCCC)OCCC`, the Potency entry is “inactive”.
Still for that read-out and setting: in the case of `C=COCC1CCC(COC=C)CC1` (centres undefined) it was “inactive”; in that of `CCOC(=O)COC(=O)c1ccccc1C(=O)OCC`, “inactive”.
Take `CCC(C(=O)NC(=O)NC(C)=O)c1ccccc1` (centres undefined): the Potency entry is “inactive”.
The same measure, in the same setting: in the case of `O=C(CO)[C@@H](O)[C@H](O)[C@@H](O)CO` it was “inactive”; in that of `CCCCOCCOC(=O)CCCCCCCCC(=O)OCCOCCCC`, “inactive”; in that of `CO[Si](C)(OC)c1ccccc1`, “inactive”.
Same read-out and setting: the value for `CCOC(=O)CCC(=O)OCC` was “inactive”.
On the same count and under the same terms, in the case of `Cc1cccc(C)c1NC(=O)CC12CCCN1CCC2` it was “inactive”; in that of `CC1(C)OC[C@@H](COC(=O)CCc2ccc(OC[C@@H](O)CNCCNC(=O)N3CCOCC3)cc2)O1`, “inactive”.
Take `CCCCCCC1CCC(=O)O1` (centres undefined): the Potency entry is “inactive”.
Same read-out and setting: the value for `C[N+]12CCC(CC1)C(OC(=O)C(O)(c1ccccc1)c1ccccc1)C2` (centres undefined) was “inactive”; that for `Clc1cc(Cl)cc(Cl)c1` was “inactive”; that for `CC1=NN(c2cccc(S(=O)(=O)O)c2)C(=O)C1` was “inactive”.
`Cc1cc(C)c(N=Nc2c(O)c(S(=O)(=O)O)cc3cc(S(=O)(=O)O)ccc23)cc1C`: the activation is -8.18% [at 8.39 µM].

A further test concerns the target Thyrotropin receptor (Homo sapiens) (UniProt P16473). Nature of the test: qHTS assay to identify small molecule agonists of the thyroid stimulating hormone receptor (TSHR) signaling pathway (AID 1224843). Note: nearly all actives have a fitted effect of over 45% in size. The following applies: TSHR-HEK293 cells, cAMP HTRF, agonist mode, 30 min; series mostly up to 92.4 µM. Summed up:
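Screening of the Tox21 10K collection used HEK293 cells engineered with TSHR at 800 cells per well. After a 30-min room-temperature compound exposure, HTRF cAMP reagents were added and fluorescence recorded 1 h later.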
Turning to `O=S(=O)(O)c1cccc2c(S(=O)(=O)O)cccc12`, the Potency entry is “inactive”.
As to `COc1ccnc(CS(=O)c2nc3cc(OC(F)F)ccc3[nH]2)c1OC` (centres undefined), the Potency result is “inactive”.
Turning to `CCCO[Si](OCCC)(OCCC)OCCC`, the Potency result was “inactive”.
For the molecule `C=COCC1CCC(COC=C)CC1` (centres undefined), the Potency entry was “inactive”.
Still for that read-out and setting: in the case of `CCCc1nn(C)c2c(=O)[nH]c(-c3cc(S(=O)(=O)N4CCN(C)CC4)ccc3OCC)nc12` it was “inactive”; in that of `CC1=CCC(O)(C(C)C)CC1` (centres undefined), “inactive”; in that of `CCOC(=O)COC(=O)c1ccccc1C(=O)OCC`, “inactive”.
Still for that read-out and setting: the value for `CCC(C(=O)NC(=O)NC(C)=O)c1ccccc1` (centres undefined) was “inactive”.
Same read-out and setting: the value for `O=C(CO)[C@@H](O)[C@H](O)[C@@H](O)CO` was “inactive”; that for `CN(C)[C@@H]1C(=O)C(C(=O)NCN2CCCC2)=C(O)[C@@]2(O)C(=O)C3=C(O)c4c(O)cccc4[C@@](C)(O)C3C[C@@H]12` (some centres undefined) was “inactive”.
`CCCCOCCOC(=O)CCCCCCCCC(=O)OCCOCCCC`: the Potency result was “inactive”.
Still for that read-out and setting: the value for `NC(=O)Cc1cccc2ccccc12` was “inactive”; that for `CO[Si](C)(OC)c1ccccc1` was “inactive”; that for `CCOC(=O)CCC(=O)OCC` was “inactive”.
On to `O=C(O)CCSCCC(=O)O`, for which the Potency entry was “inactive”.
Same read-out and setting: the value for `CN1C(C)(C)CC(O)CC1(C)C` was “inactive”; that for `O=C1c2ccccc2C(=O)c2cc(O)ccc21` was “inactive”; that for `C=CCOCC(O)CO` (centres undefined) was “inactive”.
Same read-out and setting: in the case of `COc1cc(C(=O)OC(COCCC(C)C)CN2CCOCC2)cc(OC)c1OC` (centres undefined) it was “inactive”; in that of `O=C(O)CCCC[P+](c1ccccc1)(c1ccccc1)c1ccccc1`, “inactive”; in that of `Cc1cccc(C)c1NC(=O)CC12CCCN1CCC2`, “inactive”.
In the case of `CC1=NS(=O)(=O)c2cc(Cl)ccc2N1`, the Potency entry was “inactive”.
Consider `CC(C)C(=O)OC(=O)C(C)C`, for which the Potency entry is “inactive”.
Regarding `CC/C=C\CCOC(C)OCC` (centres undefined), the Potency result is “inactive”.
As to `CC(=O)C1CCCCC1=O` (centres undefined), the Potency result is “inactive”.
Still for that read-out and setting: the value for `CC(C)(C)C(=O)c1ccccc1` was “inactive”; that for `O=C(c1ccccc1)C1(O)CCCCC1` was “inactive”; that for `CC1(C)OC[C@@H](COC(=O)CCc2ccc(OC[C@@H](O)CNCCNC(=O)N3CCOCC3)cc2)O1` was “inactive”.
Still for that read-out and setting: in the case of `CCCCCCC1CCC(=O)O1` (centres undefined) it was “inactive”.
As to `CCCCN(CCC(=O)OCC)C(C)=O`, the Potency result was “inactive”.
Take `CCCCCCCCCCCCCCCCCCO`: the Potency entry is “inactive”.
Still for that read-out and setting: in the case of `C[N+]12CCC(CC1)C(OC(=O)C(O)(c1ccccc1)c1ccccc1)C2` (centres undefined) it was “inactive”; in that of `Clc1cc(Cl)cc(Cl)c1`, “inactive”.
The same measure, in the same setting: in the case of `CC1=NN(c2cccc(S(=O)(=O)O)c2)C(=O)C1` it was “inactive”.
The same measure, in the same setting: the value for `CN(C)CCN(C)CCN(C)C` was “inactive”.
On to `C[N+](C)(C)CCCCCCCCCC[N+](C)(C)C`, for which the Potency result was “inactive”.
The same measure, in the same setting: in the case of `NC(=O)N[C@@H](CCC(=O)O)C(=O)O` it was “inactive”.

System in another test: not listed separately
Nature of the test: qHTS assay to identify small molecule agonists of the hypoxia (HIF-1) signaling pathway - cell viability counter screen (AID 1224844). Note: nearly all actives have a fitted effect of over 50% in size. The following applies: HRE-bla ME-180 viability, CellTiter-Glo luminescence, 17 h; series mostly up to 76.8 µM. The gist of the method:
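ME-180 HRE-bla cells, 2,000/well, 0.5% dialyzed FBS; 5 hr settle, 17 hr compound at 37C/5% CO2; CCF4-AM reporter read first, then CellTiter-Glo luminescence after 30 min RT.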
Regarding `O=S(=O)(O)c1cccc2c(S(=O)(=O)O)cccc12`, the Potency entry was “inactive”.
On the same count and under the same terms, the value for `COc1ccnc(CS(=O)c2nc3cc(OC(F)F)ccc3[nH]2)c1OC` (centres undefined) was “inactive”.
The same measure, in the same setting: the value for `CCCO[Si](OCCC)(OCCC)OCCC` was “inactive”; that for `C=COCC1CCC(COC=C)CC1` (centres undefined) was “inactive”.
As to `CCCc1nn(C)c2c(=O)[nH]c(-c3cc(S(=O)(=O)N4CCN(C)CC4)ccc3OCC)nc12`, the Potency entry was “inactive”.
Still for that read-out and setting: in the case of `CC1=CCC(O)(C(C)C)CC1` (centres undefined) it was “inactive”; in that of `CCOC(=O)COC(=O)c1ccccc1C(=O)OCC`, “inactive”; in that of `CCC(C(=O)NC(=O)NC(C)=O)c1ccccc1` (centres undefined), “inactive”.
`O=C(CO)[C@@H](O)[C@H](O)[C@@H](O)CO`: the Potency result is “inactive”.
In the case of `CN(C)[C@@H]1C(=O)C(C(=O)NCN2CCCC2)=C(O)[C@@]2(O)C(=O)C3=C(O)c4c(O)cccc4[C@@](C)(O)C3C[C@@H]12` (some centres undefined), the Potency entry is “inactive”.
As to `CCCCOCCOC(=O)CCCCCCCCC(=O)OCCOCCCC`, the Potency result is “inactive”.
Same read-out and setting: in the case of `NC(=O)Cc1cccc2ccccc12` it was “inactive”; in that of `CO[Si](C)(OC)c1ccccc1`, “inactive”.
For `CCOC(=O)CCC(=O)OCC`, the Potency entry is “inactive”.
As to `O=C(O)CCSCCC(=O)O`, the Potency result was “inactive”.
The same measure, in the same setting: in the case of `CN1C(C)(C)CC(O)CC1(C)C` it was “inactive”; in that of `O=C1c2ccccc2C(=O)c2cc(O)ccc21`, “inactive”; in that of `C=CCOCC(O)CO` (centres undefined), “inactive”.
Still for that read-out and setting: in the case of `COc1cc(C(=O)OC(COCCC(C)C)CN2CCOCC2)cc(OC)c1OC` (centres undefined) it was “inactive”; in that of `O=C(O)CCCC[P+](c1ccccc1)(c1ccccc1)c1ccccc1`, “inactive”.
Consider `Cc1cccc(C)c1NC(=O)CC12CCCN1CCC2`, for which the Potency entry is “inactive”.
The same measure, in the same setting: in the case of `CC1=NS(=O)(=O)c2cc(Cl)ccc2N1` it was “inactive”; in that of `CC(C)C(=O)OC(=O)C(C)C`, “inactive”; in that of `CC/C=C\CCOC(C)OCC` (centres undefined), “inactive”.
Still for that read-out and setting: in the case of `CC(=O)C1CCCCC1=O` (centres undefined) it was “inactive”.
Same read-out and setting: in the case of `CC(C)(C)C(=O)c1ccccc1` it was “inactive”.
With `O=C(c1ccccc1)C1(O)CCCCC1`, the Potency result was “inactive”.
The same measure, in the same setting: the value for `CC1(C)OC[C@@H](COC(=O)CCc2ccc(OC[C@@H](O)CNCCNC(=O)N3CCOCC3)cc2)O1` was “inactive”; that for `CCCCCCC1CCC(=O)O1` (centres undefined) was “inactive”; that for `CCCCN(CCC(=O)OCC)C(C)=O` was “inactive”.
Same read-out and setting: the value for `CCCCCCCCCCCCCCCCCCO` was “inactive”.
Regarding `Clc1cc(Cl)cc(Cl)c1`, the Potency result is “inactive”.
On to `CN(C)CCN(C)CCN(C)C`, for which the Potency entry is “inactive”.
For `Cc1cc(C)c(N=Nc2c(O)c(S(=O)(=O)O)cc3cc(S(=O)(=O)O)ccc23)cc1C`, the activity change, negative = cytotoxicity is -6.32% [at 6.97 µM].
Regarding `C[N+](C)(C)CCCCCCCCCC[N+](C)(C)C`, the Potency entry is “inactive”.
With `NC(=O)N[C@@H](CCC(=O)O)C(=O)O`, the Potency result was “inactive”.
